Results filed as inconclusive are left out. A call without a number means that no potency is given here. The source made the active and inactive calls. Calls come from the whole dose curve; as a rule, active = well fitted inhibition curve with a large enough effect; inconclusive = small, poorly fitted or top-dose-only effect; inactive = no such curve, though single readings can be large or run the other way.
Biological target: M-phase phosphoprotein 8 (Homo sapiens) (UniProt Q99549)
Assay: qHTS Validation Assay for Inhibitors for MPP8 Chromodomain Interactions with Methylated Histone Tails (AID 488949); note: nearly all actives have a fitted effect of over 55% in size
Details: AlphaScreen MPP8 binding to H3K9me3 peptide; series mostly up to 57.1 µM
Summary of the method: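 AlphaScreen proximity signal from streptavidin donor and Ni-chelate acceptor beads (10 ug/mL each) reported binding of MPP8 to trimethyl-K9 H3(1-18) peptide, both at 50 nM. The complex formed 30 min before a 30 min compound exposure at room temperature, in PBS pH 7.4.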
Potency is the fitted concentration of half-maximal effect.

Chain of M-phase phosphoprotein 8 (Homo sapiens) (Q99549 whole entry, looked up): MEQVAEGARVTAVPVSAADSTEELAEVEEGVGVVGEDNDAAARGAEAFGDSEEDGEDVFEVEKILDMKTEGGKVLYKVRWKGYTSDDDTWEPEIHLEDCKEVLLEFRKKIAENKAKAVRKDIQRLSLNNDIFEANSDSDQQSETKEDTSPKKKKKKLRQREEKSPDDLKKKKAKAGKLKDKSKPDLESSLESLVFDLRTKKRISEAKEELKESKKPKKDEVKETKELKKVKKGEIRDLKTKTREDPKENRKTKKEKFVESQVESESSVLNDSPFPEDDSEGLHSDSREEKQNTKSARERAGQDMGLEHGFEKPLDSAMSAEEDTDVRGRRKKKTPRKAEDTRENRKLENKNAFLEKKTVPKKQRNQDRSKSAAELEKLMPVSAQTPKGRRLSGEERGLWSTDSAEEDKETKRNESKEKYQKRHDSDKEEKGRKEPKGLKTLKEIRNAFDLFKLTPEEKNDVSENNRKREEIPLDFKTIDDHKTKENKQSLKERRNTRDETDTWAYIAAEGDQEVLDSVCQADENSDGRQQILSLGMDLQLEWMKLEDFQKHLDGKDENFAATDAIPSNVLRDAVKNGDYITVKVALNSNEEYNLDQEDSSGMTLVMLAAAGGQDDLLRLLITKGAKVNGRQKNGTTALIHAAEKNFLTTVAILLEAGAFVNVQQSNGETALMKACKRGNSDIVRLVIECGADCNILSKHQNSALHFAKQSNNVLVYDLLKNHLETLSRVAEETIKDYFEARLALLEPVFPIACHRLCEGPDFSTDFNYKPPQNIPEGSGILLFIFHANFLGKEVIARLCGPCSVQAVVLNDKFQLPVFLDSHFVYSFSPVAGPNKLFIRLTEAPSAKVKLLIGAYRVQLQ

**Q.** For `C[N+]1(C)CCOC(O)(c2ccc(-c3ccc(C4(O)C[N+](C)(C)CCO4)cc3)cc2)C1` (stereo not given), which Potency is on record?
**A.** inactive

**Q.** How did the Potency turn out when `COc1ccc2[nH]cc(CCN)c2c1` was run?
**A.** inactive

**Q.** `NC(CCCCCP(=O)(O)O)C(=O)O` (stereo not given) was tested. Which Potency did it give?
**A.** inactive

**Q.** For `CC(C)NP(=O)(NC(C)C)OP(=O)(NC(C)C)NC(C)C`, which Potency is on record?
**A.** inactive

**Q.** For `C[C@]12Cc3cn4c(nc3C=C1CCC1C2CC[C@@]2(C)[C@H]1CC[C@@]2(O)C#N)nc1ccccc14` (stereo not given in full), which Potency is on record?
**A.** inactive

**Q.** `CCCN1CC[C@@H]2c3cc(O)ccc3CC[C@@H]21` was tested. Which Potency did it give?
**A.** inactive

**Q.** `NCCCP(=O)(O)O` was tested. Which Potency did it give?
**A.** inactive

**Q.** With `C[N+](C)(C)CCOC(=O)CBr` as the compound, how does the Potency read?
**A.** inactive

**Q.** Which Potency does the source give for `C=CCN1C[C@@H](C)N([C@H](c2ccc(C(=O)N(CC)CC)cc2)c2cccc(OC)c2)C[C@@H]1C` here?
**A.** inactive

**Q.** How did the Potency turn out when `Cc1o[nH]c(=O)c1CC(N)C(=O)O` (stereo not given) was run?
**A.** inactive

**Q.** How did the Potency turn out when `C[N+](C)(C)CC#CCN1CCCC1=O` was run?
**A.** inactive

**Q.** How did the Potency turn out when `NC(C(=O)O)c1cc(=O)[nH]o1` (stereo not given) was run?
**A.** inactive

**Q.** Which Potency does the source give for `O=C(O)c1cc[c]([Hg][Cl])cc1` here?
**A.** 5.32 µM (active)

**Q.** With `C[Se]C[C@H](N)C(=O)O` as the compound, how does the Potency read?
**A.** inactive

**Q.** For `CO[C@H]1CC=C2CCN3CCC4=C(CC(=O)OC4)[C@]23C1`, which Potency is on record?
**A.** inactive

**Q.** Which Potency does the source give for `COc1ccc(CNC(=O)/C=C/c2ccc3[nH]cc(CCN(C)C)c3c2)cc1` here?
**A.** inactive

**Q.** For `COc1ccc(OC)c(C(O)C(C)N)c1` (stereo not given), which Potency is on record?
**A.** inactive

**Q.** Which Potency does the source give for `CC12NC(Cc3ccccc31)c1ccccc12` (stereo not given) here?
**A.** inactive

**Q.** For `NC(=O)c1ccc(OCC(O)CN2CC=C(c3ccc(F)cc3)CC2)cc1` (stereo not given), which Potency is on record?
**A.** inactive

**Q.** How did the Potency turn out when `C=CCN1CC[C@]23c4c5ccc(O)c4O[C@H]2/C(=N/NC(=O)c2ccccc2)CC[C@@]3(O)[C@H]1C5` was run?
**A.** inactive

From PubChem BioAssay (NCATS)
